From the OligoGym collection

These sequences were tested against GPX2 (assay: pooled miR-30 sensor sort-seq; sequence = guide strand). Conditions: shRNA.
Further: reference of the scale not given here.

Sequence | sensor-assay potency score (higher = more potent)
TTGCAGCTCGTTGAGCTGGGTG | -0.963
TCACATTTTTGGACAAGGGTGA | 0.0993
TATGAGGAACTTCTCAAAGTTC | -1.27
TTGATGTCAGGCTCAATGTTGA | -0.614
TTTTGGACAAGGGTGAAGGTGG | -0.672

Each sequence was assayed against GRAMD1B in the same assay as above. Conditions: shRNA.

Sequence | sensor-assay potency score (higher = more potent)
AACATCATCATATATGTCCTAT | -0.649
TTGTAGAAGAGCATCATGTTAA | -0.883
TTTTCTTCACTTTCCGACGTGT | 0.0883
TTGTCATTGAAGTCCAGTGAAG | -1.36
TTCTTGGAGCCTTAGACCCTGC | -0.896
TTGTGTAGAAGTAGTCATGGTA | 0.548
TACATGGTCTGTGTCTCCCTGA | 0.155
TTTTTGGAGCTCAGTATCGTGG | -1.12
TTGGTCTCTATGCTGCTCTTGG | -0.389
TATCGTGGTACTTTTGTTGGGA | 0.623
TTGTCTGTGCATCTCAGCCAAA | -1.36
TAACACATTATACCAACTCTGG | -0.853

What follows are sequences tested against GRAMD1C in the same assay as above. Conditions: shRNA.

Sequence | sensor-assay potency score (higher = more potent)
TTCATTTTTATTCAAGTCCAGT | -0.865
TTATTTAGTAGATCAAACGTTT | -0.243
TAACTCTTGAAAAAATATCTGA | -0.51
TTGCTATAGAAACATAGCCAGT | -1.61
TAGTCCTCCAAAGAACTCCAGG | -0.901
TTGATAGTCAGTACACTTGTAC | 0.115
TATTCTTCTGAATAGTTTCTGC | -0.573
TAACAAATCTGATTCAAGCTGT | 0.354
TTTTGATGAATTTCCATCGAAT | -0.801
TACATCTTCCTGTAAGTCGGTG | -0.625
ATAATCATCATCAACATGCAGA | 0.0723
TATAAAGCAACTTACTTCGATA | -0.838

These sequences were tested against GRHL3 in the same assay as above. Conditions: shRNA.

Sequence | sensor-assay potency score (higher = more potent)
TCACAGAAGATCTTGATCTGGC | 0.419
TTTGTGGCAGCTGTCAACGGGT | -0.745
TTTTCTAGGTACGTCTTCCAGG | -0.466
TAGTGTAAGAGAATTTCTGCAA | 0.49
TTGATCTGGCAGACAGCACGGT | -0.0201
TTTTGTGAGGAAAAGTCTGTGC | -0.211
TTCTTCTTGAGCAAATCTGGGT | -0.605
TTTAGCAGCCGCACAGACCTGA | -0.237
TTGCATTTCTTGTAGACTTTGT | -0.218
TATTCTTCTTGAGCAAATCTGG | -0.748
TTGACTAAGATTCCTCGCTTGC | -0.416
